Consider one sequence from PMC7862700, “An all-to-all approach to the identification of sequence-specific readers for epigenetic DNA modifications on cytosine”.

Experiment in all cases: DAPPL (digital affinity profiling via proximity ligation, sequencing); 10 mM Tris-HCl pH 7.5, 50 mM NaCl, 1 mM DTT, 4% glycerol, room temperature, 30 min; GST-TFs on glutathione beads, 16-mer random dsDNA library, 0.1% formaldehyde crosslink after washing; high values mean tight binding
One assay addresses T1, FLI1 (Homo sapiens, UniProt Q01543 1-452).
T1 sequence: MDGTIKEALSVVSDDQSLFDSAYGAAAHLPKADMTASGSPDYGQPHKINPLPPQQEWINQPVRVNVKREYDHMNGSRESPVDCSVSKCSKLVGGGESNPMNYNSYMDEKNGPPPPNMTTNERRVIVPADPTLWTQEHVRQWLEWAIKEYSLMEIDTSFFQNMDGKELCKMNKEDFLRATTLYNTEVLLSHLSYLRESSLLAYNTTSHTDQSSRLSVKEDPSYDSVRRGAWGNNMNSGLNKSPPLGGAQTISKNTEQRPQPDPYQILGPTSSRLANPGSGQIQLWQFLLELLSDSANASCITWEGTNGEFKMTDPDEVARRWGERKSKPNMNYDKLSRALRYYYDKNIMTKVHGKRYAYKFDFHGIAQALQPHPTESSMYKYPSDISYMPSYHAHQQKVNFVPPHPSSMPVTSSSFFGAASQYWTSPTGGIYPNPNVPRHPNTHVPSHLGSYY
As to conditions: protein: recombinant; tags: N-terminal GST; dsDNA, one strand shown. The method, boiled down: (§1)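 Each value of binding signal is a hexamer's read frequency for a factor divided by the same hexamer's frequency in the tag-only sample. Barcoded, bead-captured GST fusions of human transcription factors made in yeast were pooled with that sample and incubated with 200 nmole of a random double-stranded 16-mer DNA library in Tris/NaCl/DTT/glycerol buffer at room temperature for 30 min. Washing, 0.1% formaldehyde crosslinking, proximity ligation, PCR and Illumina NextSeq500 sequencing followed.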

The next assay concerns the target T2, ELK1 (Homo sapiens, UniProt P19419 1-428).
T2 sequence: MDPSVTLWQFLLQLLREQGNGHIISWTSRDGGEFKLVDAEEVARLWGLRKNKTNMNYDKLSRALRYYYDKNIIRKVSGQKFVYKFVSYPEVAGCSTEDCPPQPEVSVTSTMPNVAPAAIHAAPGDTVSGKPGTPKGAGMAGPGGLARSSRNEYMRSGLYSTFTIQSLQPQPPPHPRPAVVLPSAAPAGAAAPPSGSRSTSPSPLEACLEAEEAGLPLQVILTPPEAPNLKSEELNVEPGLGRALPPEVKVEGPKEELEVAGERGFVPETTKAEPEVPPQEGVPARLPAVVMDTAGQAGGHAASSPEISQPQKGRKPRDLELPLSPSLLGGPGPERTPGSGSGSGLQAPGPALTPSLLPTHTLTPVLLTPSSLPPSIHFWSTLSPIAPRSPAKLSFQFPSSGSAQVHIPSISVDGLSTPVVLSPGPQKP
As to conditions: protein: recombinant; tags: N-terminal GST; dsDNA, one strand shown. The method in brief:
as §1

A further assay has as its target T3, GABPA (Homo sapiens, UniProt Q06546 1-454).
T3 sequence: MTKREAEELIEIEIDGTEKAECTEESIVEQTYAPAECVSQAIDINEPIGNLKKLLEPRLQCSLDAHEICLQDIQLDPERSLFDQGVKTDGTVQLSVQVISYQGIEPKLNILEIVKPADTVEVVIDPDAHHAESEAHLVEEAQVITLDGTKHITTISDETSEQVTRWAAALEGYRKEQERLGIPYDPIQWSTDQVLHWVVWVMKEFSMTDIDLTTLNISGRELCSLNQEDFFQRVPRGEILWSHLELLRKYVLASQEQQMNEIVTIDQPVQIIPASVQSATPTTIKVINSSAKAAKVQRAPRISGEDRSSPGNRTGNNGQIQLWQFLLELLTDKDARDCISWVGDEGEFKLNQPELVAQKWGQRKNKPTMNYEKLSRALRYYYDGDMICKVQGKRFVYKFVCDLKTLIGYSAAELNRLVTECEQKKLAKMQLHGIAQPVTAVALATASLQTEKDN
As to conditions: protein: recombinant; tags: N-terminal GST; dsDNA, one strand shown. The method, boiled down:
as §1

Another assay concerns the target T4, ERG (Homo sapiens, UniProt P11308 1-479).
T4 sequence: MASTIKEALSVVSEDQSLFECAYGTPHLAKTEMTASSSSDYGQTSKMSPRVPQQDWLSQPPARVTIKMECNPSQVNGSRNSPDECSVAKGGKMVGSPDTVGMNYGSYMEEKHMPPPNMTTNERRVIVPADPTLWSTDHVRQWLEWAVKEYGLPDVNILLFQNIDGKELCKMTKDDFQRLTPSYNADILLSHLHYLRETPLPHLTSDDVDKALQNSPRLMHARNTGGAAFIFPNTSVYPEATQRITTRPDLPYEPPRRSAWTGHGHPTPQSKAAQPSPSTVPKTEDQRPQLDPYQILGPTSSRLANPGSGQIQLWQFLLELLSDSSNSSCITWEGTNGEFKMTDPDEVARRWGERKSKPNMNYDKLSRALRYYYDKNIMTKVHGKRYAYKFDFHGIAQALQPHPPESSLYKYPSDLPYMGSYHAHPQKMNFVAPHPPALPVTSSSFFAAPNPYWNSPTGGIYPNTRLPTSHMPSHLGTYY
As to conditions: protein: recombinant; tags: N-terminal GST; dsDNA, one strand shown. The method in brief: as §1

The target of the next assay is ELF1 (Homo sapiens, UniProt P32519 1-619). As to conditions: protein: recombinant; tags: N-terminal GST; dsDNA, one strand shown. The method in brief:
as §1

The next assay addresses T5, EHF (Homo sapiens, UniProt Q9NZC4 1-300).
T5 sequence: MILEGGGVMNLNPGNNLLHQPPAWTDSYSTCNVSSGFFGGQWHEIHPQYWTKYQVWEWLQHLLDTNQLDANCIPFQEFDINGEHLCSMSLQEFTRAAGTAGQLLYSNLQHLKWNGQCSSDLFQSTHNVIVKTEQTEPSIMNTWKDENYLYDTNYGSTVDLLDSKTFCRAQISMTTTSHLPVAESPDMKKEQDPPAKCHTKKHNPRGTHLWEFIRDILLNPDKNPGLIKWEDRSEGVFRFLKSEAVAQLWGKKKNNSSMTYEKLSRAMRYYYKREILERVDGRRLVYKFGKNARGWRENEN
As to conditions: protein: recombinant; tags: N-terminal GST; dsDNA, one strand shown. The method, boiled down: as §1

Another assay deals with SPI1 (Homo sapiens, UniProt P17947 1-270). As to conditions: protein: recombinant; tags: N-terminal GST; dsDNA, one strand shown. The method in brief:
as §1

The target of a further assay is SPIB (Homo sapiens, UniProt Q01892 1-262). As to conditions: protein: recombinant; tags: N-terminal GST; dsDNA, one strand shown. The method in brief: as §1
The next assay addresses T6, ELK3 (Homo sapiens, UniProt P41970 1-407).
T6 sequence: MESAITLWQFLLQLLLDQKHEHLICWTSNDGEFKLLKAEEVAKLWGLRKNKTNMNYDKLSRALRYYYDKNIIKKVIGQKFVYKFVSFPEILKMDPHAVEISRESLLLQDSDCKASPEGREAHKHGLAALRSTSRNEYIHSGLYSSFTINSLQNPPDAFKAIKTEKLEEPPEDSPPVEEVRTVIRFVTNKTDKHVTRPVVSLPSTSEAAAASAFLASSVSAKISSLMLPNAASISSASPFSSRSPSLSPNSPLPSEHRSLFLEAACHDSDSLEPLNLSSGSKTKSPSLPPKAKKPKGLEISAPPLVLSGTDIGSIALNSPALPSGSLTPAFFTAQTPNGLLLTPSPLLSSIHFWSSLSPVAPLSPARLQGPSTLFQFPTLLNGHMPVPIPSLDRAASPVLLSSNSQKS
As to conditions: protein: recombinant; tags: N-terminal GST; dsDNA, one strand shown. The method, boiled down:
as §1

Another assay deals with T7, FEV (Homo sapiens, UniProt Q99581 1-238).
T7 sequence: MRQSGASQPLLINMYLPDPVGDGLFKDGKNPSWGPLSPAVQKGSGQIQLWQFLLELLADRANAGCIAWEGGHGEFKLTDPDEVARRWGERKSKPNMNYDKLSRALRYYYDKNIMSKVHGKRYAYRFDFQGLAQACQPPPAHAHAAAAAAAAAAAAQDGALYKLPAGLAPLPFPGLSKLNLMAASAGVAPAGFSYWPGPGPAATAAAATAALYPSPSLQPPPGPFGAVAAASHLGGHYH
As to conditions: protein: recombinant; tags: N-terminal GST; dsDNA, one strand shown. The method in brief:
as §1

A further assay deals with ETV5 (Homo sapiens, UniProt P41161 1-510). As to conditions: protein: recombinant; tags: N-terminal GST; dsDNA, one strand shown. The method in brief: as §1
In another assay the target is HSF1 (Homo sapiens, UniProt Q00613 1-529). As to conditions: protein: recombinant; tags: N-terminal GST; chain copies: 3; dsDNA, one strand shown. The method, boiled down:
as §1

The next assay concerns the target ELF4 (Homo sapiens, UniProt Q99607 1-663). As to conditions: protein: recombinant; tags: N-terminal GST; dsDNA, one strand shown. The method, boiled down: as §1
The target of another assay is T8, ELK4 (Homo sapiens, UniProt P28324-2 1-405).
T8 sequence: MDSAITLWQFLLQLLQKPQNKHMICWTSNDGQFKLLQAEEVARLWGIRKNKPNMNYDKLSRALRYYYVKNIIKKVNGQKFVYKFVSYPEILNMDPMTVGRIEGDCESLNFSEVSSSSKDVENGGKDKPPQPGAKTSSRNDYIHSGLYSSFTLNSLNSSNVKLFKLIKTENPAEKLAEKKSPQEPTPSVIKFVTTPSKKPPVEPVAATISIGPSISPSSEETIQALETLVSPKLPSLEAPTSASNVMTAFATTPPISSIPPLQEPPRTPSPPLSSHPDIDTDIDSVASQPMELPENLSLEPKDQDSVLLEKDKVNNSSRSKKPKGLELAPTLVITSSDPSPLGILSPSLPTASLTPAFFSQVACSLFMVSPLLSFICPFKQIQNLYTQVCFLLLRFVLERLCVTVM
As to conditions: protein: recombinant; tags: N-terminal GST; dsDNA, one strand shown. The method, boiled down: as §1

The target in a further assay is T9, ETV2 (Homo sapiens, UniProt O00321 1-342).
T9 sequence: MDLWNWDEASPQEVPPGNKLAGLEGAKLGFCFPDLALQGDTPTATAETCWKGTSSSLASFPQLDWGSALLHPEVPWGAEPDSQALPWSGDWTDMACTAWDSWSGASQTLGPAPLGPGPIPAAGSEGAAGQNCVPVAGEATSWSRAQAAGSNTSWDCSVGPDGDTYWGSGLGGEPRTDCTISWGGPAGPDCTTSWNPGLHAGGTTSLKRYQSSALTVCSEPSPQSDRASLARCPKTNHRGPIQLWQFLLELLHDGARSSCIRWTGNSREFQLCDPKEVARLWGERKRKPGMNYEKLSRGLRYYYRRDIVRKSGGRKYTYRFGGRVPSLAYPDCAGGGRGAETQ
As to conditions: protein: recombinant; tags: N-terminal GST; dsDNA, one strand shown. The method, boiled down:
as §1

Another assay has as its target T10, ELF3 (Homo sapiens, UniProt P78545 1-371).
T10 sequence: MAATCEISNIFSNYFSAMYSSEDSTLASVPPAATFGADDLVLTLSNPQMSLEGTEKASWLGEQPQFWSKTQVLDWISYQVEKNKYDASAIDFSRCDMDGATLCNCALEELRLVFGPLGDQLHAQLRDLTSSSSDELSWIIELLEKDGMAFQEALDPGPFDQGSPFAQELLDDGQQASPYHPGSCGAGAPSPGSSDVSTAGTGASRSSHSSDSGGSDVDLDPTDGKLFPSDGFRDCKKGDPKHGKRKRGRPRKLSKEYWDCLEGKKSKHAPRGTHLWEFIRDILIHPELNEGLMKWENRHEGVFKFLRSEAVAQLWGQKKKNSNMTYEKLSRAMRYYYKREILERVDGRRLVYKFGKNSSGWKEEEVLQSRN
As to conditions: protein: recombinant; tags: N-terminal GST; dsDNA, one strand shown. The method in brief:
as §1

The next assay addresses CRX (Homo sapiens, UniProt O43186 1-299). As to conditions: protein: recombinant; tags: N-terminal GST; dsDNA, one strand shown. The method in brief: as §1
In another assay the target is ETV1 (Homo sapiens, UniProt P50549 1-477). As to conditions: protein: recombinant; tags: N-terminal GST; dsDNA, one strand shown. The method, boiled down:
as §1

Sequence of SPIB (Q01892 whole entry): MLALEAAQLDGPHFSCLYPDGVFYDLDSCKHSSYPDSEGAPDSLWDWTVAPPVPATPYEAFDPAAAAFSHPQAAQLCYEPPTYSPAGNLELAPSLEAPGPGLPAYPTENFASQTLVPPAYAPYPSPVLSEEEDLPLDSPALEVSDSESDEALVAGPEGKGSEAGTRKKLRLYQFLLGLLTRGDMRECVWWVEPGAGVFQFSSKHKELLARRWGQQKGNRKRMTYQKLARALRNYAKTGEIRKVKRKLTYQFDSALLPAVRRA
Sequence of ETV5 (P41161 whole entry): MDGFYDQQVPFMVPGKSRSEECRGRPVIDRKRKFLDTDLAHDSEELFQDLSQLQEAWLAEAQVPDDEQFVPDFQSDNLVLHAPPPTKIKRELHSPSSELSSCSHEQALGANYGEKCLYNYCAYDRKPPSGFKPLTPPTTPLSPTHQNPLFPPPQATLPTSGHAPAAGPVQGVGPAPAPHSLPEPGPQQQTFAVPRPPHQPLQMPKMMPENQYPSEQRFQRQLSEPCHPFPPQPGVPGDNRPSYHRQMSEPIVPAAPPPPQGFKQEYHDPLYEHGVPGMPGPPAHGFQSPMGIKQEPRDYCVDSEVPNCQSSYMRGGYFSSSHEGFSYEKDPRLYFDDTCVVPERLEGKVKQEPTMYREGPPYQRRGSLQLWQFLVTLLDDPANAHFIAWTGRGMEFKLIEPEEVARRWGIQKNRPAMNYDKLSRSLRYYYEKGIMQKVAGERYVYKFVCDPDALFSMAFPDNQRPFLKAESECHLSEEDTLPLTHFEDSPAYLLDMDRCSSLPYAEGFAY
Sequence of HSF1 (Q00613 whole entry): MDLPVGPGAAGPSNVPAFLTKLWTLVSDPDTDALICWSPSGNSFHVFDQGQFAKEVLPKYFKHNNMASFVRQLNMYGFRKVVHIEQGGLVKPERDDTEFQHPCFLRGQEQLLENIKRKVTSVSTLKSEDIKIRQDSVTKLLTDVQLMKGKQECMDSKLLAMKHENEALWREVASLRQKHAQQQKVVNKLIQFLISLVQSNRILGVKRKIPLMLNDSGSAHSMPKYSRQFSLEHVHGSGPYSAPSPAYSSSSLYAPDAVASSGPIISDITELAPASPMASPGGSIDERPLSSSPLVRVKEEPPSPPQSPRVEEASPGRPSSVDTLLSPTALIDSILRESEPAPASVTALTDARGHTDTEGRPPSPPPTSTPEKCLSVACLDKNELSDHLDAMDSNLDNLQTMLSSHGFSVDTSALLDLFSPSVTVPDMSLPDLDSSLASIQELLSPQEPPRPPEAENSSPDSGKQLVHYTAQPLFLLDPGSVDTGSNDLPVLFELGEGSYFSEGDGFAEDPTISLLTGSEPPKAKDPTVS
Sequence of ELF1 (P32519 whole entry): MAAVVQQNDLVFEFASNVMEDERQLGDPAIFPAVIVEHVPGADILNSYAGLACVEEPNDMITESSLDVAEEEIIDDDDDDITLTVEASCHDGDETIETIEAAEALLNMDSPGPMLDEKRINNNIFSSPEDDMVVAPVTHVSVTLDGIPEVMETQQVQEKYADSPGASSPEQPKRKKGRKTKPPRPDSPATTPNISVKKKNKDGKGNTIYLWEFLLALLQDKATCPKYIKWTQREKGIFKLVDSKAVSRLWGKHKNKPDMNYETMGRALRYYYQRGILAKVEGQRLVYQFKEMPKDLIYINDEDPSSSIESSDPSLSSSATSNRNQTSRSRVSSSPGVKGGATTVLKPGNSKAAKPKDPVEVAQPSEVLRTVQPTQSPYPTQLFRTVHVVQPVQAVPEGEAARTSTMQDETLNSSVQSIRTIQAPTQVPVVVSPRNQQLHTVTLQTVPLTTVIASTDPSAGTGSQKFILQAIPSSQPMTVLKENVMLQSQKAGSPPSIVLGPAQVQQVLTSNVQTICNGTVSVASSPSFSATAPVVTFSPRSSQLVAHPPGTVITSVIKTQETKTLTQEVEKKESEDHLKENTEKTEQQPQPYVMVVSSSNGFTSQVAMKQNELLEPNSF
Sequence of ELF4 (Q99607 whole entry): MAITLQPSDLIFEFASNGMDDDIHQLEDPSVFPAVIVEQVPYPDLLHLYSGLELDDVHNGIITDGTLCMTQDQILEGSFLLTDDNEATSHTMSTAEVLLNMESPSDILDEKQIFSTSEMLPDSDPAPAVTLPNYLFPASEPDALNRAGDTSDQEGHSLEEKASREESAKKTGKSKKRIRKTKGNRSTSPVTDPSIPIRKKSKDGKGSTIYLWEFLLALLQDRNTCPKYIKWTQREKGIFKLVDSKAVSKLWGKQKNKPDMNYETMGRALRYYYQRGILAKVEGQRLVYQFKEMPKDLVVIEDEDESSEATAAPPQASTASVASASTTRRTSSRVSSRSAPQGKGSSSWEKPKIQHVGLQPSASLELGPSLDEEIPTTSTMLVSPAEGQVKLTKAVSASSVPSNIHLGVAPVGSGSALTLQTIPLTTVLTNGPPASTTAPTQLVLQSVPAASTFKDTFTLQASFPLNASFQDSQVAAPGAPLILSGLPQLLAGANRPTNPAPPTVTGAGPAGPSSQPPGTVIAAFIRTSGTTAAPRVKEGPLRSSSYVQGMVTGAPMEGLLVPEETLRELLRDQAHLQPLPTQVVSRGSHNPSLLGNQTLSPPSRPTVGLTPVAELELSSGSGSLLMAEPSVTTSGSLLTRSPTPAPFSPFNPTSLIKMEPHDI
Sequence of ETV1 (P50549 whole entry): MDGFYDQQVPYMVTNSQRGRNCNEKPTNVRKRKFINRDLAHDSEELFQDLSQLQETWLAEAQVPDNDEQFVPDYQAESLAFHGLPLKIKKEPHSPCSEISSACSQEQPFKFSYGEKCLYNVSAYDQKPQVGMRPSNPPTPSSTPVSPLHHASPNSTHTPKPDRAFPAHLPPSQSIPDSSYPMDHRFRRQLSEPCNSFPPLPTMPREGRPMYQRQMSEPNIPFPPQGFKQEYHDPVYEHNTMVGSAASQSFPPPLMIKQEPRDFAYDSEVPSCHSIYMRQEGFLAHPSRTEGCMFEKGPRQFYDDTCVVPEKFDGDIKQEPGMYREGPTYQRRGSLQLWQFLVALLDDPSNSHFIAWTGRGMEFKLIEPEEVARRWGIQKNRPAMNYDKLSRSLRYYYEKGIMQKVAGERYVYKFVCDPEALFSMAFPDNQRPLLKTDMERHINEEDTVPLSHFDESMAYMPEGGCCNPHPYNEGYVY
Sequence of CRX (O43186 whole entry): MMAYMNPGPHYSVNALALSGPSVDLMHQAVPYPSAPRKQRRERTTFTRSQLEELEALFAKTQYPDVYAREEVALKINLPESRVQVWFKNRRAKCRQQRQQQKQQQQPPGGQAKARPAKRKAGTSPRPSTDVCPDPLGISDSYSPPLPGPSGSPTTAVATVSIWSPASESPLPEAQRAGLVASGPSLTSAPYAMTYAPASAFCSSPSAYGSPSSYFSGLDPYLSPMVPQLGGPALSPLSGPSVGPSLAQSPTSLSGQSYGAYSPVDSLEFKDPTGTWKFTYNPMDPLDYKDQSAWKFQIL

Consider TAAAGA, for which the binding signal in the assay with FLI1 is 1.11 fold enrichment (6-mer frequency, TF over GST control); with ELK1 it was 1.04 fold enrichment (6-mer frequency, TF over GST control); in the assay with GABPA, 1.14 fold enrichment (6-mer frequency, TF over GST control); with ERG, 1.14 fold enrichment (6-mer frequency, TF over GST control); with ELF1, 1.14 fold enrichment (6-mer frequency, TF over GST control); with EHF, 1.07 fold enrichment (6-mer frequency, TF over GST control). Also, the binding signal with SPI1 is 1.12 fold enrichment (6-mer frequency, TF over GST control); with SPIB it was 1.11 fold enrichment (6-mer frequency, TF over GST control); with ELK3, 1.07 fold enrichment (6-mer frequency, TF over GST control); with FEV, 1.09 fold enrichment (6-mer frequency, TF over GST control); in the assay with ETV5, 1.07 fold enrichment (6-mer frequency, TF over GST control); in the assay with HSF1, 1.56 fold enrichment (6-mer frequency, TF over GST control). In addition, the binding signal in the assay with ELF4 was 1.07 fold enrichment (6-mer frequency, TF over GST control); with ELK4 it was 1.11 fold enrichment (6-mer frequency, TF over GST control); with ETV2, 1.13 fold enrichment (6-mer frequency, TF over GST control); with ELF3 it was 1.2 fold enrichment (6-mer frequency, TF over GST control); with CRX it was 1.85 fold enrichment (6-mer frequency, TF over GST control); with ETV1, 1.11 fold enrichment (6-mer frequency, TF over GST control).
